Here are results for six molecules from PubChem BioAssay.

The source made the active and inactive calls. Unless noted, the rule behind the calls is not given here.

A short description of assay [1]: compounds binding Alexa647 anti-His antibody – biochemical, small-molecule microarray, 635 nm fluorescence, artefact control for SMM control protein annotation, primary screen (AID 1128).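 Note: score merges feature fluorescence with signal-to-noise for each printed compound spot.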 Conditions: higher = more signal.
In assay [2] the test system is Human papillomavirus type 1a E7 protein (residues 1-88). The assay is described as follows: HPV1a E7 small-molecule binders, primary screen, biochemical, small-molecule microarray, residues 1-88, 635 nm (AID 1129). Conditions: small-molecule microarray binding, fluorescence 635 nm; higher = more signal.
The target of assay [3] is Focal adhesion kinase 1 (Homo sapiens) (UniProt Q05397). The assay is described as follows: PTK2 protein binding on printed compound slides – biochemical, small-molecule microarray, 635/667 nm fluorescence, BSA, DTT, primary screen (AID 1130).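 Note: composite of spot emission at 667 nm and signal to noise over triplicate slides.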 Conditions: 635 nm fluorescence, higher = more signal.
Assay [4] deals with Fibrinogen (Alexa647-labelled). As to the kind of experiment: Alexa647-fibrinogen binding to printed small molecules – biochemical, small-molecule microarray, 635/667 nm fluorescence, artefact control for SMM control-protein annotation, profiling panel (AID 1131).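 Note: z-score merges 667 nm fluorescence with per-spot signal-to-noise over triplicate slides.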 The settings on record: fibrinogen-A647 binding fluorescence, higher = more signal.
In assay [5] the target is Follistatin (Homo sapiens) (UniProt P19883). As to the kind of experiment: FST protein binding to printed compounds – biochemical, small-molecule microarray, 635/667 nm fluorescence, primary screen (AID 1132). The settings on record: 635 nm fluorescence, higher = more signal.
For assay [6], the target named is Fibroblast growth factor 2 (Homo sapiens) (UniProt P09038). The assay is described as follows: basic fibroblast growth factor binding to printed compounds – biochemical, small-molecule microarray, 635/667 nm fluorescence, primary screen (AID 1133). The settings on record: FGF2, fluorescence 635/667, higher = more signal.
Assay [7] is described as follows: JC-1 mitochondrial potential readout, lung cancer cells – cell-based, A549, JC-1 fluorescence, basal, 24 h, 100 nL, profiling panel (AID 1138).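 Note: A549 lung adenocarcinoma cells under basal conditions with no added stimulus; test concentration not given here.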 The settings on record: higher = more signal.
For another assay, the system named is Lefty1. The assay is described as follows: Lefty1 protein binding to printed compounds – biochemical, small-molecule microarray, 635/667 nm fluorescence, primary screen (AID 1139). The settings on record: fluorescence 635/667, higher = more signal.
Assay [8] deals with wheat germ agglutinin (Triticum aestivum), Alexa647-labelled. As to the kind of experiment: Alexa647-WGA lectin binding to printed small molecules – biochemical, small-molecule microarray, 635/667 nm fluorescence, artefact control for SMM control-protein annotation, profiling panel (AID 1140).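 Note: score merges 667 nm feature emission with signal to noise over triplicate slides.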 Conditions: WGA-A647 binding, 635 nm fluorescence, higher = more signal.
The target of assay [9] is Luciferin 4-monooxygenase (Photinus pyralis) (UniProt P08659). As to the kind of experiment: inhibition of purified Photinus pyralis luciferase – biochemical, luminescence, purified enzyme, 2006 set, primary screen (AID 1141).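 Note: cell-free assay with purified firefly luciferase at 100 ng per well in PBS; test concentration not given here.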 The settings on record: purified firefly luciferase, SteadyGlo luminescence, 30 min; higher = more signal, called active from +8 up or from −8 down.

Assay [10] concerns Wnt5a (protein binding on small-molecule microarray). The assay is described as follows: small molecules binding Wnt5a protein – biophysical, small-molecule microarray, 635/667 nm fluorescence, primary screen (AID 1142).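 Note: fluorescence read at 667 nm with signal to noise per printed feature.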 The settings on record: 635 nm fluorescence, higher = more signal.
Assay [11] is described as follows: ATP-based viability of Huh7 replicon cells – cell-based, CellTiter-Glo luminescence, basal, 48 h, cytotoxicity control for HCV replication inhibitor project, primary screen (AID 1143).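 Note: Huh7 hepatoma cells carrying a hepatitis C replication reporter with no stimulus; test concentration not given here.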 The settings on record: higher = more signal, called active from +8 up or from −8 down.
Assay [12] in a line: Pseudomonas biofilm growth suppression – PAO1 strain, BacTiter-Glo luminescence, LB-PBS, primary screen (AID 1144). The settings on record: P. aeruginosa PAO1 biofilm, 12 h, higher = more signal.
Assay [13] can be described thus: basal CRE-LacZ reporter activity in PC12 – cell-based, unstimulated, primary screen (AID 1145). Conditions: no forskolin, luminescence, 4.5 h, higher = more signal, called active from +8 up or from −8 down.
Assay [14] is described as follows: forskolin-driven CRE-LacZ activity in PC12 – cell-based, CRE-LacZ reporter, forskolin-stimulated, primary screen (AID 1146).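 Note: PC12 cells with 6xCRE LacZ reporter stimulated by forskolin 10 µM; beta-galactosidase reporter signal reflecting CREB driven transcription.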 Conditions: luminescence, 4.5 h, higher = more signal, called active from +8 up or from −8 down.
The target in assay [15] is Streptavidin (Streptomyces avidinii) (UniProt P22629). The assay is described as follows: compounds binding control protein streptavidin – biophysical, small-molecule microarray, 635/667 nm fluorescence, artefact control for SMM compound annotation, primary screen (AID 1147).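 Note: signal reflects streptavidin binding to arrayed compounds as a control protein.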 Conditions: higher = more signal.
The nature of assay [16]: probe aInhba binding on compound microarray – biochemical, small-molecule microarray, 635/667 nm fluorescence, primary screen (AID 1148).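 Note: score merges 667nm spot fluorescence with signal-to-noise for antibody binding to printed compounds.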 The settings on record: higher = more signal.
The target of assay [17] is Torsin-1A (Homo sapiens) (UniProt O14656). As to the kind of experiment: TOR1A wild-type binding on microarray – cell lysate, small-molecule microarray, lysate, 635/667 nm, primary screen (AID 1149). The settings on record: COS7 hTOR1A-WT lysate, 635 nm fluorescence, higher = more signal.
Assay [18] shares this target. The assay is described as follows: torsin A mutant lysate binding on microarrays – cell lysate, small-molecule microarray, COS7 lysate, 635/667 nm fluorescence, primary screen (AID 1150).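 Note: score pools 667 nm emission and signal to noise measuring lysate protein binding.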 Conditions: COS7 hTOR1A mutant lysate, 635 nm fluorescence, higher = more signal.
Assay [19] deals with Sonic hedgehog protein (Shh). As to the kind of experiment: Sonic hedgehog microarray binding compounds – biochemical, small-molecule microarray, 635/667 nm fluorescence, primary screen (AID 1151).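 Note: Shh protein binding to compounds spotted on small-molecule microarray slides; score combines spot fluorescence intensity with signal-to-noise across triplicate slides.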 Conditions: 635 nm fluorescence, higher = more signal.

Chain of Follistatin (Homo sapiens) (P19883 whole entry, looked up): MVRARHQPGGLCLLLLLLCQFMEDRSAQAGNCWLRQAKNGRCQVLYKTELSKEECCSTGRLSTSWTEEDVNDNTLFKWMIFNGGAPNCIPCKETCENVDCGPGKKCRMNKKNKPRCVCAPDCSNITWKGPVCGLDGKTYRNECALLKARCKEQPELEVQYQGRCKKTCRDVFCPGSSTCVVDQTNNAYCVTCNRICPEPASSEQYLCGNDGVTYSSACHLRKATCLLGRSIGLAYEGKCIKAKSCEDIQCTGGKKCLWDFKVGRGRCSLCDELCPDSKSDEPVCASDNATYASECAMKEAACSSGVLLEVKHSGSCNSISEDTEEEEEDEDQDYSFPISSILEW
Chain of Focal adhesion kinase 1 (Homo sapiens) (Q05397 whole entry, looked up): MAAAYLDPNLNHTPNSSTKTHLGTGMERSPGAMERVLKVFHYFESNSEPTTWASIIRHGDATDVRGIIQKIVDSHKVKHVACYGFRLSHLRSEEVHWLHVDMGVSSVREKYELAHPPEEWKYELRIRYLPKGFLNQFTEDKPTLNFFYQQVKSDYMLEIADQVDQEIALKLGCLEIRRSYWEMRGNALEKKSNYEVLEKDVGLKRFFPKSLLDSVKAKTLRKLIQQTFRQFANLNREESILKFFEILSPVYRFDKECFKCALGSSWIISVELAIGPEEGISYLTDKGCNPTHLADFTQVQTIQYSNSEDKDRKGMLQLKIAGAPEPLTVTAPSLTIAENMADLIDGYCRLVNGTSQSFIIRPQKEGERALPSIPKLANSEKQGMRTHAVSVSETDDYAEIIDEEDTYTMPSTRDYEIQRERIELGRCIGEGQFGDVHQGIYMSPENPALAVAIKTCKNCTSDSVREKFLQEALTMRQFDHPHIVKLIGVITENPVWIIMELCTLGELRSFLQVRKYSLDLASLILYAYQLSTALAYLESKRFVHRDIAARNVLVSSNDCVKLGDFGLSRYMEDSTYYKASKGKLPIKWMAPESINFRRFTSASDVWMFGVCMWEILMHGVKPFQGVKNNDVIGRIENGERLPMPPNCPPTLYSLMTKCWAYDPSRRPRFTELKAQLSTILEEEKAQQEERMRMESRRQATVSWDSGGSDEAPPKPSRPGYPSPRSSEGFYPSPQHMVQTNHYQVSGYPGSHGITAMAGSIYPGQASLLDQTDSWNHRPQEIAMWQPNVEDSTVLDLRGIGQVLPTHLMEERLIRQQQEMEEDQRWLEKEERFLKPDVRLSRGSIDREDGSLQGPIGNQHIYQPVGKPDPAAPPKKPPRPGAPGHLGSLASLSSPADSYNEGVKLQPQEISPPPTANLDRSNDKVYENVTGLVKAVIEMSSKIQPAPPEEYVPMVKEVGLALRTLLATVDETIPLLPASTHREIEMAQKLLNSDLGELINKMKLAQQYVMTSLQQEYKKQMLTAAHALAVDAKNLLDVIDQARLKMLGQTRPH
Chain of Fibroblast growth factor 2 (Homo sapiens) (P09038 whole entry, looked up): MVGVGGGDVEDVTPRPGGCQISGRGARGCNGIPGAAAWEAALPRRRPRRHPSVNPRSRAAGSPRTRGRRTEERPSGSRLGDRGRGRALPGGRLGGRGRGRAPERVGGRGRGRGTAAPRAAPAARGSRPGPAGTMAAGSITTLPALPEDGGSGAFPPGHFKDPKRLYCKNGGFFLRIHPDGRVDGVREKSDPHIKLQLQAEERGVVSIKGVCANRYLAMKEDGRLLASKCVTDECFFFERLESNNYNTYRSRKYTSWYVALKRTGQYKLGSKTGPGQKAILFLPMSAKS
Chain of Luciferin 4-monooxygenase (Photinus pyralis) (P08659 whole entry, looked up): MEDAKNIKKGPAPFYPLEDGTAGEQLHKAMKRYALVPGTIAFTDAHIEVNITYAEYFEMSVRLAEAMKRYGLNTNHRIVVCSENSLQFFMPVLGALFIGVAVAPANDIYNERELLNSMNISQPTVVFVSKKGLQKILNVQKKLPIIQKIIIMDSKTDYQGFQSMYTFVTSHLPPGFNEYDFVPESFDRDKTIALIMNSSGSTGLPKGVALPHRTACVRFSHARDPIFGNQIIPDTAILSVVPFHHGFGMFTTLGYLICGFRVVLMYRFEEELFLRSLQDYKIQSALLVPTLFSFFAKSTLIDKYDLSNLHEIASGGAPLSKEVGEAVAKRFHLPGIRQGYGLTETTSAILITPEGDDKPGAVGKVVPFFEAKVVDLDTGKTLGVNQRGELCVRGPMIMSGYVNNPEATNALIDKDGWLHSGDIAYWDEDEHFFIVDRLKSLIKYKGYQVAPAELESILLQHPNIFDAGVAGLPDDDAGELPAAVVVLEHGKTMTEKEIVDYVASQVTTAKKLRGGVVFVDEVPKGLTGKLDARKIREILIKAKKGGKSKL
Chain of Torsin-1A (Homo sapiens) (O14656 whole entry, looked up): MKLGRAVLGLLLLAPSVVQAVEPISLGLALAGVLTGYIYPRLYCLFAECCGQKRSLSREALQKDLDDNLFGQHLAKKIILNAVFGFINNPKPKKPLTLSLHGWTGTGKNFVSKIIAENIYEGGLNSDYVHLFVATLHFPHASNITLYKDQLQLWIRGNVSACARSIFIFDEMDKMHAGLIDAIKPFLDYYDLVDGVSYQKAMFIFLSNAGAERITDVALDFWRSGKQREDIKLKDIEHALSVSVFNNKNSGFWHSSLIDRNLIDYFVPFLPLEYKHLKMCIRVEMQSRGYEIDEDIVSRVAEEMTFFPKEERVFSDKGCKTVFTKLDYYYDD
Chain of Streptavidin (Streptomyces avidinii) (P22629 whole entry, looked up): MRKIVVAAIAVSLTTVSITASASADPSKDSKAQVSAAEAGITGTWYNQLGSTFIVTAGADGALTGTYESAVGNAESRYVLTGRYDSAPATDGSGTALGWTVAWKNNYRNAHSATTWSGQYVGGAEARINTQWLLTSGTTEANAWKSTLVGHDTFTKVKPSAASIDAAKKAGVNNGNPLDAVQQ

`COC(=O)[C@@]1(Cc2ccc(OC)cc2)[C@H]2c3cc(C(=O)N4CCCC4)n(Cc4ccccn4)c3C[C@H]2CN1C(=O)c1ccccc1`: the composite z-score was 2.3 in assay [1]; 1.26 in assay [2]; 0.464 in assay [3]; 0.8 in [4]; 0.169 in assay [5]; -0.332 in [6]. Also, the composite z-score in the assay with Lefty1 is -0.467; in [8], 1.2; in assay [10], 0.782; in assay [15], 0.523; in assay [16] it was 1.1; in the assay with Torsin-1A (Homo sapiens) [17], -0.367. In addition, the composite z-score was 1.05 with Torsin-1A (Homo sapiens) [18] and -0.622 in assay [19]. Further, the z-score was 1.37 in [7]; 1.91 (inactive) in assay [9]; -1.47 (inactive) in assay [11]; 0.621 (inactive) in assay [12]; 0.201 (inactive) in assay [13]; 1.03 (inactive) in [14].

On to `COC(=O)c1c(CC[C@@H](CO)NC(=O)N[C@@H](Cc2ccccc2)Cn2cc(C3(O)CCCCC3)nn2)oc(C(C)=O)c1C(=O)OC`, for which the composite z-score in assay [1] turned out to be 1.37; in [2], 0.868; in [3] it was 0.0673; in [4] it was 0.307; in assay [5], 0.691; in assay [6], 0.957. Further, the composite z-score is 1.31 with Lefty1; -0.267 in [8]; 0.636 in assay [10]; 1.16 in assay [15]; -0.0178 in assay [16]; 0.69 with Torsin-1A (Homo sapiens) [17]. Besides, the composite z-score came out at 0.405 in the assay with Torsin-1A (Homo sapiens) [18] and 1.7 in assay [19]. Further, the z-score is -0.941 in assay [7]; 0.896 (inactive) in [9]; -5.52 (inactive) in assay [11]; -1.73 (inactive) in assay [12]; 0.512 (inactive) in [13]; -1.36 (inactive) in assay [14].

On to `Cc1ccc(F)cc1S(=O)(=O)N[C@@H]1CCN(Cc2ccc(-c3ccccc3)cc2)C1`, for which the composite z-score in assay [1] was -0.0798; in [2] it was 0.517; in assay [3] it was 0.377; in assay [4], -0.0516; in assay [5], 0.646; in assay [6], 0.424. In addition, the composite z-score with Lefty1 is 0.292; in assay [8], -0.108; in assay [10] it was 0.116; in [15] it was -0.164; in [16], -0.128; with Torsin-1A (Homo sapiens) [17], 0.606. Also, the composite z-score is 0.743 with Torsin-1A (Homo sapiens) [18] and 0.98 in [19]. Moreover, the z-score in assay [7] was 0.225; in [9], 0.715 (inactive); in [11] it was -6.41 (inactive); in assay [12], 0.00325 (inactive); in assay [13], 6.48 (inactive); in assay [14], 0.959 (inactive).

Turning to `CCCCCN1CC=CC23O[C@@H]4/C=C\CCCOC(=O)C4[C@H]2C(=O)N(CCCCCCO)[C@@H]3C1=O` (stereo not given in full), the composite z-score in [1] was 0.599; in assay [2] it was 0.906; in [3] it was 0.929; in [4], -2.05; in assay [5] it was -0.679; in assay [6] it was -0.964. Besides, the composite z-score in the assay with Lefty1 was 0.0393; in [8], 1.14; in [10], -0.686; in assay [15], -1.21; in [16], -0.128; with Torsin-1A (Homo sapiens) [17] it was 0.61. Besides, the composite z-score with Torsin-1A (Homo sapiens) [18] came out at 0.474; in assay [19], 0.124. Also, the z-score in assay [7] is 1.05; in assay [9] it was -3.28 (inactive); in assay [11], -1.95 (inactive); in [12], -2.51 (inactive); in assay [13], -1.44 (inactive); in assay [14], -0.43 (inactive).

Regarding `C=C[C@H](C)[C@@H](O)c1ccc(O)c2ccccc12`, the composite z-score was 1.25 in [1]; -0.655 in assay [2]; -0.432 in [3]; -0.407 in assay [4]; 1.05 in assay [5]; 0.944 in assay [6]. The composite z-score with Lefty1 is 0.246; in assay [8], 0.545; in assay [10], -0.302; in [15], -0.785; in assay [16], -0.0471; with Torsin-1A (Homo sapiens) [17] it was -0.378. For the same molecule, the composite z-score with Torsin-1A (Homo sapiens) [18] is -0.0127; in [19] it was 1.38. Further, the z-score in assay [7] was -0.401; in assay [9] it was -0.322 (inactive); in assay [11], -0.276 (inactive); in [12] it was -0.501 (inactive); in [13], -0.869 (inactive); in assay [14], 1.63 (inactive).

Regarding `CC(C)CNC(=O)[C@@]1(c2ccc([N+](=O)[O-])cc2)CC(=O)N(CC23CC4CC(CC(C4)C2)C3)[C@@H]1c1ccc(CO)cc1`, the composite z-score in assay [1] is 0.943; in assay [2] it was 0.662; in assay [3], 0.24; in [4], -0.0362; in assay [5] it was 0.946; in assay [6], 1.1. The composite z-score in the assay with Lefty1 is 0.0651; in assay [8], 0.358; in assay [10] it was 0.239; in assay [15], -0.256; in [16] it was -0.0442; with Torsin-1A (Homo sapiens) [17] it was 1.16. For the same molecule, the composite z-score came out at 0.395 with Torsin-1A (Homo sapiens) [18] and 1.04 in assay [19]. Also, the z-score in assay [7] is 2.5; in assay [9], -1.61 (inactive); in assay [11] it was -4.7 (inactive); in [12] it was 0.677 (inactive); in assay [13], -0.0888 (inactive); in assay [14] it was -1.32 (inactive).
